# HCMV antiviral: qHTS Assay for inhibitors of the human cytomegalovirus (HCMV); activity change, negative = inhibition, % at 57.5 µM; 410,000 compounds, 4.5% hits; HFF cells, HCMV-luciferase reporter, 72 h; active compounds read low; AID 1259415, 2018; in the data active = activity change below about -60%; inconclusive = no clear call, values can overlap the other calls; inactive = above about -39%
#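 Screen run at 2 compound doses on HFFs infected with reporter HCMV, MOI 1 PFU/cell. Luciferase activity from cell lysates at 72 h post infection gave inhibition relative to buffer-only and Salinomycin wells.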
# Lassa entry inh: qHTS for Inhibitors of binding or entry into cells for Lassa Virus; Lassa virus pseudotype entry inhibition, cell reporter; Potency, µM (doses to about 37.9 µM), most hits filed as inhibitors; 300,000 compounds, 1.2% hits; AID 540256, 2011; calls by dose curve; tested in HEK293 cells; also: nearly all actives have a fitted effect of over 50% in size
# FMDV inh: High Throughput Screening for Foot and Mouth Disease Virus Antivirals; FMDV antiviral cell-based qHTS; Potency, µM (series often up to 57.9 µM), actives largely listed as inhibitors; 410,000 compounds, 1.2% hits; calls by dose curve; tested in HEK293T cells; also: read-out not given here; nearly all actives have a fitted effect of over 45% in size
# Marburg entry inh: qHTS for inhibitors of binding or entry into cells for Marburg Virus; Potency, µM (highest dose often 37.8 µM), most hits filed as inhibitors; Marburg virus pseudotyped entry inhibition, cell reporter; 300,000 compounds, 1.8% hits; calls by dose curve; tested in HEK293 cells
# HCV inhibitor: qHTS Assay for Inhibitors of Hepatitis C Virus (HCV); Huh7.5.1 HCVcc-Cre infection, luciferase reporter, 44 h; Potency, µM (doses to about 41.8 µM), usual class: inhibitors; 340,000 compounds, 3.4% hits; AID 651820, 2012; active = well fitted inhibition curve with a large enough effect; inconclusive = small, poorly fitted or top-dose-only effect, or another doubt; inactive = no such curve, though single readings can be large or run the other way
#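 Compounds are dispensed onto cells plated 4 h earlier at 1,000 per well, with HCVcc-Cre virus (about 0.5 moi) added next. Following 44 h of culture, luminescent signal is measured for 15 sec after 15 min with substrate at room temperature.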
# A number is an active result; . = inactive; ? = inconclusive; / = not tested or not shown. Sampled rows, rich in hits. Any-hit rate of the full collection: about 7.9%.
SMILES,HCMV antiviral,Lassa entry inh,FMDV inh,Marburg entry inh,HCV inhibitor
COc1ccc(C2c3cc4c(cc3OC(N3CCOCC3)C2C)OCO4)c(OC)c1 (stereo not given),?,6.3µM,.,?,?
Cc1ccc(-c2nc(-c3ccccc3)no2)cc1,.,?,11µM,?,.
Cc1ccc(Nc2nnc(-c3ccc(C)c(S(=O)(=O)N4CCOCC4)c3)c3ccccc23)cc1,.,.,.,/,/
CCn1c(SCc2ccccc2F)nc(=O)c2c(C(=O)OC)cc(C3CC3)nc21,.,?,.,/,/
COc1ccccc1CNCCSc1nnnn1C,.,.,.,.,/
COc1ccc(N(CC(=O)Nc2ccc(Cl)cc2C)S(=O)(=O)c2ccccc2)c(OC)c1,-71,?,.,?,/
COc1cccc([C@H]2/C(=C(\O)c3ccc4c(c3)OCCO4)C(=O)C(=O)N2CCN(C)C)c1,/,/,/,.,/
CC(=O)Nc1ccc(S(=O)(=O)Nc2ccc(Cl)cn2)cc1,.,.,.,?,.
Nc1c(Br)cc2c3c(cccc13)-c1ccccc1-2,.,.,.,.,2.82µM
CCOC(=O)[C@]12C[C@@H]3OCCN(C(=O)N[C@@H]1c1ccccc1)[C@@H]32,/,/,/,.,/
COc1cccc(C(=O)C2CCCN(Cc3cccc(-n4nc(C)cc4C)c3)C2)c1 (stereo not given),.,/,?,/,35µM
CC(C)(CO)NC(=O)c1cnn(-c2ncc3c(n2)-c2ccccc2CC3)c1C1CC1,/,/,.,/,/
COc1ccc(Nc2nnc(-c3ccc(C)c(S(=O)(=O)N4CCN(C)CC4)c3)c3ccccc23)cc1,-99.1,.,.,.,/
CCOc1ccc(N2CC(C(=O)Nc3cccc(S(=O)(=O)N4CCOCC4)c3)CC2=O)cc1 (stereo not given),.,/,.,/,/
NC(=O)c1ccc(NC(=O)C2CCCO2)cc1 (stereo not given),.,.,.,.,.
O=C(c1c(F)cccc1F)N1CCCC(c2nc(-c3ccc(Cl)cc3)no2)C1 (stereo not given),.,/,.,/,11µM
COc1ccccc1-c1noc(-c2ccco2)n1,.,?,.,?,.
CC(C(=O)Nc1ccccc1)N(C)CCOc1ccccc1 (stereo not given),.,.,.,.,?
Cc1ccc(S(=O)(=O)c2nc(S(=O)(=O)c3ccc(C)cc3)c(N3CCN(CCO)CC3)s2)cc1,-107,/,.,/,?
Cc1c(CCOC(=O)c2ccc(N3CCOCC3)c([N+](=O)[O-])c2)sc[n+]1CC#N,.,13µM,?,?,16µM
Cn1nnnc1SCCNCc1ccccc1OCc1ccccc1Cl,?,.,?,.,?
CCOC(=O)c1ccc(NC(=O)NCCc2ccccc2OC)cc1,.,/,?,/,.
COc1ccc(Cl)cc1C(=O)NCCN(C)C,.,.,.,.,.
CCCN1C(=O)S/C(=C/c2ccc(N3CCOCC3)o2)C1=O,-78.8,.,.,.,?
CCCN(C(=O)c1cc2c(s1)-c1c(C)cccc1OC2)c1ccc(OCC)cc1,.,/,.,?,/
SMILES,HCMV antiviral,Lassa entry inh,FMDV inh,Marburg entry inh,HCV inhibitor
CC(C)Oc1ccc(CNC(=O)C(C)n2ccc3cc(S(=O)(=O)N4CCCCCC4)ccc32)cc1 (stereo not given),.,.,.,/,/
COc1ccc(-c2cc3ccccc3[nH]2)cc1,.,.,.,.,.
COc1cc(OC)c(OC)cc1/C=C/C(=O)c1ccc(NS(=O)(=O)c2ccc(C)cc2)cc1,-78,?,.,?,?
OCCNc1ncnc2c1c(-c1ccccc1)c(-c1ccccc1)n2Cc1ccco1,-62.9,?,.,?,?
COc1cc(SC)ccc1C(=O)Nc1ccc2c(c1)OCCO2,.,11.6µM,.,?,?
COc1ccc(N(C)C(=O)Cn2cc(S(=O)(=O)N3CCN(c4ccccc4F)CC3)c3ccccc3c2=O)c(OC)c1,.,.,.,?,/
COc1ccccc1-n1c(=O)c2c3c(sc2n(C)c1=O)CN(C(C)=O)CC3,.,.,.,/,/
CC(C)(C)OC(=O)NCCCCCNC(=O)c1nc[nH]c1C(=O)N1CCc2ccccc2C1,.,/,?,/,.
COc1ccccc1N1C(=O)C2CCC(c3ccccc3)CC2C1=O (stereo not given),.,?,22µM,.,.
